Source: PubChem
A selection: hits, their analogues and other compounds. The true share with any hit is near 8%.
PostGolgi ctrl – growth inhibition of yeast control strain, primary screen, counter-screen for post-Golgi transport modulator project. 98,000 tested, 5% active. inhibition, % at 10 µM. efflux-deficient yeast background strain, growth absorbance A615, 16 h
Pyk2 oligo antag – antagonists of Pyk2 self-association, primary screen, Q293 cells, FERM NanoBiT luminescence, HTS; z-score (the deposit names both 25 µM and 10 µM); 99,000 tested, 0.83% active; active compounds read low;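 active means Z-score of -3 or lower, scaled per plate to the spread of control and sample wells; inactive means z-score above -3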;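 further: negative z-score means lost luminescence so less FERM oligomerization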
PostGolgi yeast – phenotypic screen on post-Golgi transport, primary screen; AID 739, 2007; post-Golgi transport phenotypic cell assay; inhibition, % at 10 µM; 98,000 tested, 0.9% active;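 further: yeast cells grown in 1536-well plates; yeast grown about 18 h at 30C before absorbance read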
Cav3 T inh – Cav3.2 calcium influx blockers – cell-based, Fluo-4 calcium fluorescence, FDSS, MLSMR library, primary screen; Voltage-dependent T-type calcium channel subunit alpha-1H (Homo sapiens), O95180; Cav3.2-expressing cells; active compounds read low; B-score at 10 µM; 100,000 tested, 4% active;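 active means single-dose well whose peak fluorescence ratio is a statistical outlier from its plate by either plate-standardised score or position-corrected B-score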
Starred values were filed as active, the others as inactive; / = no result shown. Unless noted, no stated cut-off is given here; in the data, active means inhibition above about 30%; inactive means the rest.

SMILES | PostGolgi ctrl | Pyk2 oligo antag | PostGolgi yeast | Cav3 T inh
COC(=O)c1ccc(OCCN2C3=NCCN3c3ccccc32)cc1 | -1 | -0.55 | -20 | 0.19
CC(=O)Nc1cccc(N2C(=O)CCC2=O)c1 | 38* | -0.28 | -11 | 0.59
O=C(Nc1ccccc1N1CCCC1)c1cc2ccccc2o1 | 39* | -0.92 | -11 | /
COc1ccc(NC(=O)c2cccnc2N2CCCCC2)cc1 | 9 | 0 | 7 | -1.3
CCn1c(SCC(=O)N2CCN(c3ccc(F)cc3)CC2)nnc1-c1ccncc1 | 19 | 0.01 | -4 | 0.27
O=C(O)CC(NC(=O)COc1ccc(Cl)cc1Cl)C(=O)O (stereo not given) | 5 | 1.1 | -1 | 0.15
O=S(=O)(NCCSCc1ccc(Cl)cc1Cl)c1ccc2c(c1)OCCO2 | 27 | -2.3 | 0 | -4.5*
CCOC(=O)C(NC(C)=O)(Nc1ccc(S(=O)(=O)Nc2onc(C)c2C)cc1)C(F)(F)F (stereo not given) | -4 | 0.95 | 35* | 0.36
CC(C)(C)c1ccc(S(=O)(=O)Nc2cccnc2)cc1 | 30* | 0.48 | -3 | -1.5
CC1CN(S(=O)(=O)c2ccc(C(=O)Nc3nnc(-c4ccc5c(c4)CCCC5)o3)cc2)CC(C)O1 (stereo not given) | 21 | / | -2 | -8.4*
CC1(C)Cc2c(C#N)c(N3CCN(C(=O)c4ccco4)CC3)nc(-c3ccco3)c2CS1 | 21 | 1.4 | 6 | -0.076
CCC(c1nnnn1Cc1ccco1)N1CCN(c2cc(Cl)ccc2C)CC1 (stereo not given) | 56* | -0.16 | 4 | -5.8*
O=C(N/N=C/c1c[nH]c2ccccc12)c1ccn(Cc2ccc(Cl)cc2Cl)n1 | 10 | 0.23 | 6 | /
COC1Cc2ccccc2N(C(=O)N2CCN(CCO)CC2)c2ccccc21 (stereo not given) | 8 | 2.1 | 0 | /
O=C(c1ccc(Cl)cc1)N1CCC(O)(CSc2ccc(Cl)cc2)CC1 | 45* | -0.79 | -4 | -6.5*
CCOc1ccc2nc(NC(=O)c3ccc(OC)c(S(=O)(=O)N4CCOCC4)c3)sc2c1 | 10 | -3.7* | 12 | -0.46
CN(C)CC(C)(C)CNS(=O)(=O)c1ccc(Cl)c(Cl)c1 | -3 | -1.6 | -5 | 0.74
CCOc1ccc(S(=O)(=O)n2cnc3cc(C)c(C)cc32)cc1 | 10 | 0.88 | 1 | -2.5
Cc1ccc2c(c1)c1ncnc(N3CCN(c4ccccc4)CC3)c1n2C | 53* | 1.3 | 17 | /
Cc1ccc(N2CCN(/N=C/c3sccc3C)CC2)cc1 | 5 | 1.2 | 0 | -0.22
CCSc1nc(N)c(C#N)c(-c2ccccc2Cl)c1C#N | 1 | -3.7* | 2 | 0.00056
O=[N+]([O-])c1cc(S(=O)(=O)Nc2cccc(C(F)(F)F)c2)ccc1-n1nnc2ccccc21 | 11 | -1.9 | -4 | -5.6*
O=C(CN(Cc1ccccc1Cl)C(=O)c1ccc(CN2CCOCC2)o1)NCC1CCCO1 (stereo not given) | 6 | 0.12 | 5 | -0.0092
COc1ccccc1N=c1scc(-c2ccc3c(c2)NC(=O)CO3)n1CC1CCCO1 (stereo not given) | 1 | 1.1 | 8 | -3.9*
O=C(NCc1ccco1)C1CC(=O)N(c2ccc(O)cc2)C1 (stereo not given) | 6 | -0.22 | -8 | /
SMILES | PostGolgi ctrl | Pyk2 oligo antag | PostGolgi yeast | Cav3 T inh
c1cnc2ccc(C(c3nnnn3C3CCCCC3)N3CCN(C4CCCCC4)CC3)cc2c1 (stereo not given) | / | -1.1 | / | 1.6
CCC(CC)C1=NN2C(=N)/C(=C\c3cc(C)n(-c4cccc(C)c4)c3C)C(=O)N=C2S1 | / | 0.11 | / | /
COc1cc(C)ccc1OCCCOc1cc(C)ccc1Cl | / | -0.04 | / | -0.91
CCCCc1nc(NCCNC(=O)c2ccccc2)c(C#N)c2c1CSC(C)(C)C2 | 99* | -0.27 | 15 | -4.5*
Cc1nc2ccccc2n1-c1ccccc1 | 21 | 0.7 | -1 | 0.26
Cc1nnsc1NC(=O)OCc1ccc(C(C)(C)C)cc1 | 15 | 0.77 | 0 | -0.11
COc1ccc(CC(=O)Nc2cccc(C(=O)O)c2C)cc1 | 34* | 0.13 | 14 | 0.11
COCC(=O)n1nc(NCc2ccc(OC)cc2)nc1NCc1ccc(OC)cc1 | 87* | 0.34 | 49* | -8.9*
Cc1nn(-c2cc(N3CCNCC3)ccc2[N+](=O)[O-])c(=O)c2ccccc12 | -12 | -0.28 | 2 | 0.61
Cc1ccc(C(=O)c2c(C)oc3c2C(=O)C(=O)c2ccccc2-3)cc1 | -5 | -3.8* | 29 | -3.9
O=C(CN(C(=O)CNC(=O)c1ccco1)c1ccc(Cl)c(Cl)c1)NC1CCCCC1 | 6 | -0.64 | -3 | -4.3*
CCOC(=O)c1c(NC(=O)CSc2nnnn2C)sc(CC)c1C | 15 | -0.73 | 0 | -1.9
CCOC(=O)CN1C(=O)N[C@@H](CCc2ccccc2)C(C(C)=O)=C1C | / | / | / | 0.13
O=C(CN(Cc1ccccc1F)C(=O)Cn1nnc(-c2cccs2)n1)NC1CCCCC1 | 0 | 0.1 | 5 | -6.3*
CC1CN(C(=O)N2c3ccccc3Sc3ccccc32)C(C)CC1=O (stereo not given) | 37* | -1.1 | -1 | -4.6*
COc1ccc(Nc2ncc(C(=O)O)c3ccccc23)cc1 | 6 | 0.69 | 2 | 0.94
O=C(OCCn1cncn1)c1cc2ccccc2oc1=O | 4 | -0.29 | 2 | -0.57
O=S(=O)(c1ccc(-c2nnc(SCc3nnc(-c4ccccc4)o3)o2)cc1)N1CCCC1 | 1 | 0.09 | -3 | 0.51
CC(C)c1cc(N2CCN(C(=O)c3ccco3)CC2)n2c(nc3ccccc32)c1C#N | 2 | / | -15 | 1.8
COc1ccccc1-c1cc(C(F)(F)F)nc(S(=O)(=O)CCCC(=O)NC(C)C)n1 | 43* | -0.86 | 2 | 0.02
COc1ccc(-c2nnn(CC(=O)N(CC(=O)NC3CCCC3)Cc3cccs3)n2)cc1OC | -2 | 1.6 | -4 | -0.53
O=C(CN(C(=O)CCC(=O)Nc1nccs1)c1ccc(F)cc1)NCc1ccco1 | 32* | 0.37 | 0 | /
COc1cc(-c2nnc(Sc3ccc(C(F)(F)F)cc3[N+](=O)[O-])o2)cc(OC)c1OC | 28 | -0.3 | 3 | 0.45
c1ccc(OCCOc2ncnc3sccc23)cc1 | 10 | -0.41 | -9 | 0.75
CCCCc1ccc(NS(=O)(=O)N(C)C)cc1 | 11 | 0.26 | 12 | -4.3*
SMILES | PostGolgi ctrl | Pyk2 oligo antag | PostGolgi yeast | Cav3 T inh
CCCCCCS(=O)Cc1ccccc1 (stereo not given) | -3 | 1.9 | -10 | 0.51
CC(Nc1ccc(Br)cn1)c1cc(Cl)ccc1O (stereo not given) | 31* | -3.5* | -3 | /
Cc1ccc(SCc2cn3c(C)csc3n2)cc1 | 13 | -0.32 | 0 | -0.7
COCCCn1c(SCC(=O)N2CCc3ccccc32)nnc1-c1ccco1 | / | 1 | / | 0.74
Cc1oc2c(c1C(=O)N1CCC(C)CC1)C(=O)c1ccccc1C2=O | / | / | / | 2
O=C(CN1C(=O)NC2(CCCCCC2)C1=O)N1CCC(Cc2ccccc2)CC1 | / | 0.76 | / | 4.3*
CCCn1nnc(NC(=O)c2ccc(-c3cccc(Cl)c3)o2)n1 | 27 | 0.54 | 14 | -5*
